Assay outcomes: PubChem BioAssay, National Center for Advancing Translational Sciences (NCATS)
Many of the other results were omitted from the sample, so hits are more common in it than they were.
FBPA Giardia inh = blocks Giardia fructose-bisphosphate aldolase activity; A8B2U2; 290,000 tested, 0.71% active; purified Giardia FBPA; AID 2451; Potency, µM (top dose mostly 59.6 µM), hits mostly inhibitors; also: nearly all actives have a fitted effect of over 55% in size
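Giardia FBPA (40 nM reagent) was preincubated 10 min at RT with compound (up to 57.5 uM final), then substrate plus GAPDH/TPI/NAD/arsenate coupling system with diaphorase/resazurin was added; resorufin fluorescence (525/598 nm) was read after 20 min.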
TbPYK inhibitor = inhibitors of Trypanosoma brucei pyruvate kinase. Q57TT1. TbPYK enzyme, Kinase-Glo Plus ATP luminescence, 45 min. Potency, µM (top dose mostly 76.8 µM), actives largely listed as inhibitors. 410,000 tested, 0.12% active; also: nearly all actives have a fitted effect of over 50% in size
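Luminescence from Kinase-Glo Plus, added after a 45-minute room-temperature reaction, served as the end-point read-out. The enzyme and substrate were preincubated with compound before ADP (130 uM final) initiated turnover. Concentration-effect curves came from normalized qHTS data.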
Cycloheximide cs = affects cycloheximide protein synthesis inhibition readout, counter-screen; cell reporter, cycloheximide protein synthesis inhibition counterscreen; max response, %; 300,000 tested, 12% active; AID 2314; in the data active = max response mostly above about 13%, no sharp cut-off; inactive = mostly below about 14%; also: read at 38.3 µM for the half of the compounds with a filed dose
Shiga inhibitor = blocks Shiga toxin action in Vero cells; Vero cells, Shiga toxin protein synthesis inhibition reporter; inhibition, % at 38.7 µM; AID 2315; 290,000 tested, 9.2% active; in the data active = inhibition mostly above about 28%, no sharp cut-off; inactive = mostly below about 43%
RE007 growth inh = less growth of the S. pombe RE007 Vpr strain. S. pombe RE007 Vpr strain, BacTiter-Glo ATP luminescence, 24 h. Potency, µM (titrated, usually from 92.2 µM), hits mostly inhibitors. 360,000 tested, 0.21% active. AID 651644; active = well fitted falling curve with a large enough effect; inconclusive = small, poorly fitted or top-dose-only effect; inactive = no such curve, though single readings can be large or run the other way; also: nearly all actives have a fitted effect of over 50% in size
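Fission yeast strain RE007, carrying one chromosomally integrated HIV-1 vpr copy, was seeded at OD 0.01 in PMG+AL medium with 23 nL pinned compound. After 24 h at 30 °C and 99% humidity, viability was read by BacTiter-Glo luminescence.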
LmPK inh = inhibitors of Leishmania mexicana pyruvate kinase. Q27686. purified LmPK, Kinase-Glo ATP luminescence, 1 h. Potency, µM (doses to about 57.5 µM), actives largely listed as inhibitors. 290,000 tested, 0.37% active. AID 1721
Target sequence (Q27686 whole entry, looked up): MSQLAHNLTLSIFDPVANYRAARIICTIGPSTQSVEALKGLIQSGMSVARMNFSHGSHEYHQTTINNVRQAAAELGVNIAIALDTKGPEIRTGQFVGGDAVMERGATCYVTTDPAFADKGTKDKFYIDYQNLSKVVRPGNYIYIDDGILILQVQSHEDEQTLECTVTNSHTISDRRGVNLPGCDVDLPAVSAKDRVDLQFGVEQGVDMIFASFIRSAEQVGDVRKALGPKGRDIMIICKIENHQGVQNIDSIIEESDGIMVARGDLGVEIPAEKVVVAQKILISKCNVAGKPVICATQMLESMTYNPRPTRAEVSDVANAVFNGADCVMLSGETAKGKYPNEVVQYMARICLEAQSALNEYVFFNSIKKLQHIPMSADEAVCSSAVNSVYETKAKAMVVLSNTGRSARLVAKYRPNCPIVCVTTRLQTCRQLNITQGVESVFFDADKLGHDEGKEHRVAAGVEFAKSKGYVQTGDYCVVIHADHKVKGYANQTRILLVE
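Screened at intermediate enzyme activity to detect both inhibitors and activators: LmPK at 0.1 nM, with a 0.5 nM enzyme column as activation reference. PEP 0.5 mM, ADP 0.1 mM; ATP detected by luminescence after 1 h.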
Numbers stand for hits; - = inactive; ? = inconclusive; . = no result given; [ ] = another dose, or the depositor's remark. Unless noted, calls follow the shape of the dose curve; as a rule, active = well fitted curve in the direction sought with a large enough effect; inconclusive = small, poorly fitted or top-dose-only effect, or another doubt; inactive = no such curve, though single readings can be large; an effect the other way counts as inactive or inconclusive.

SMILES	FBPA Giardia inh	TbPYK inhibitor	Cycloheximide cs	Shiga inhibitor	RE007 growth inh	LmPK inh
C[C@H](CO)N1C[C@H](C)[C@@H](CN(C)S(=O)(=O)c2ccccc2C#N)OCc2cn(nn2)CCCC1=O	.	-	.	.	-	.
CC(=O)N1c2ccc(S(=O)(=O)N3CCCCCC3)cc2CC1C(=O)NCc1ccccc1 (stereo unspecified)	.	-	.	.	.	.
COc1cccc(C(NC(C)=O)c2nc(-c3cccs3)cs2)c1 (stereo unspecified)	.	-	.	.	-[18.4 µM]	.
Cc1onc(-c2ccccc2)c1-c1ccnc(N)n1	-	-	-	-	-	-
Cc1cc(C)n(-c2nncc(-c3ccccc3)n2)n1	-	-	26	-	-	-
CC1Cc2cc(-c3csc(N)n3)ccc2O1 (stereo unspecified)	-	-	26.1	35.5	-	-
O=C(C/C=N/OCc1ccc(Cl)cc1Cl)c1ccccc1	-	-	20	-	-	-
COC(=O)c1ccc(-c2ccc(F)cc2)nc1C	-	-	112	73	-	-
CCCCN(C)CCNC(=O)C1CCCN(S(=O)(=O)c2ccc3c(c2)oc(=O)n3C)C1 (stereo unspecified)	.	-	.	.	.	.
COc1ncc2nc(CCc3ccccc3)c(=O)n(Cc3cccs3)c2n1	-	-	.	.	.	.
Cc1ccc(C)c(OCc2cc(C(=O)N3CC[C@@H]4CCCC[C@H]4C3)no2)c1	.	-	33	105	-	-
Cc1ccc(NC(=O)CN(C)C(=O)c2cccc(S(=O)(=O)NCc3ccco3)c2)cc1	.	-	.	.	-	.
COc1ccc(C(=O)Nc2ccc3[nH]ncc3c2)cc1	-	-	19	53	-	-
COCCCC1CCN(Cc2nc(-c3ccccc3)no2)CC1	-	-	23	76	-	-
Nc1nnc2cc(Br)ccc2n1	.	-	.	.	-	.
CCN(CC)C(=O)[C@H]1C[C@H](CC(=O)NCCN2CCOCC2)C(=O)N2CCc3c([nH]c4cc(CCC(=O)N(C)C)ccc34)[C@]12C	.	-	.	.	-	.
CCSc1nnc(NC(=O)c2cccnc2)s1	?	-	16.9	-	-	-
CCOC(=O)N1CCN(C(=O)c2ccc3c(=O)n(-c4cc(OC)ccc4OC)c(=S)[nH]c3c2)CC1	-	-	-	-	-	-
COc1cccc(C2c3[nH]c4ccccc4c3CCN2C(=O)c2ccccc2F)c1OC (stereo unspecified)	-	-	-	-	-	-
Cc1ccc2nc(SCC(=O)OCc3ccccc3)nc(=O)n2c1	.	-	.	.	-	.
O=C(Nc1nc(-c2cccc([N+](=O)[O-])c2)cs1)C(c1ccccc1)c1ccccc1	-	-	-	-	-	-
O=C(N/N=C/c1ccccn1)c1ccc(Br)cc1	-	-	67	122	?	-
FC(F)(F)c1ccc(Oc2ccc3cc(Br)ccc3c2)nc1	-	-	-	-	-	-
Cc1cccc(-n2cnc(C(=O)NC3CCCCCC3)c2)n1	-	-	60	76	-	-
Cc1csc(NC(=O)CSc2nnc(-c3cc(C)on3)o2)n1	-	-	15	-	-	-
SMILES	FBPA Giardia inh	TbPYK inhibitor	Cycloheximide cs	Shiga inhibitor	RE007 growth inh	LmPK inh
CCOC(=O)CSc1nc(=O)n2cc(C)ccc2n1	-	-	17	-	-	-
CCOC(=O)c1sc(NC(=O)CCN2C(=O)c3ccccc3C2=O)c(C(=O)OCC)c1C	-	-	13	-	-	-
FC(F)Oc1ccc(NC(=S)NCCc2ccccn2)cc1	-	-	28.9	-	-	-
O=C(/C=C/c1cccc(F)c1)Nc1nccs1	-	-	46.5	117.2	-	-
COc1ccc(CN2CN=C(Nc3nc4ccccc4s3)NC2)cc1	-	-	-	-	-	-
Cc1ccc(N=C2C(=O)Nc3ccc(Br)cc32)cc1	-	-	-	-	-	-
O=[N+]([O-])c1cccc(-c2ccc(C(=S)N3CCN(c4ccccc4)CC3)o2)c1	-	-	-	-	-	-
Cc1ccc(S(=O)(=O)Oc2cccc(/C=N/Nc3ccc(C(=O)O)cc3)c2)cc1	18µM	-	37	26	-	-
COc1ccc(C(=O)CCC(C)(C)[N+](=O)[O-])cc1	-	-	32	-	-	-
Cc1ccc(CNC(=O)CSc2ccsc2[N+](=O)[O-])cc1	-	-	54	72	-	-
COc1ccc(C2CC(C)(c3ccc(OC)cc3)Nc3ccccc3N2)cc1 (stereo unspecified)	?	-	53	108	-	-
Cc1cc(O)c(Sc2ncn[nH]2)cc1NS(=O)(=O)c1ccc(Cl)cc1	.	-	.	.	-	.
CC(C)(C)NC(=O)C(c1cc2ccccc2o1)n1c(-c2ccc(-c3ccccc3)cc2)nc2ccccc21 (stereo unspecified)	.	.	.	.	-	.
O=C(O)c1cc(/C=C/c2ccc(N3CCOCC3)cc2)nc2ccccc12	-	-	-	-	16µM	?
CN(C(=O)NC(=O)C1=C(N2CCOCC2)/C(=C/c2ccccc2)CC1)S(C)(=O)=O	-	-	28.8	53.0	-	-
Nc1nonc1-n1nnc(C(=O)N/N=C/c2ccc(OCc3ccccc3)cc2)c1COc1ccc(F)cc1	-	-	-	-	-	-
COc1ccccc1C(=O)Nc1sc2c(c1C#N)CCC2	-	-	12	.	-	-
Cc1nc2cc(NC(=O)c3ccco3)ccc2n1C	.	-	24	-	-	-
Cc1ccc(NC(=O)C2OCCc3ccccc32)cc1Cl (stereo unspecified)	-	-	18	58	-	-
O=C(Nc1ccc2nc(SCC(=O)N3CCCC3)sc2c1)c1cccc(F)c1	.	-	.	.	.	.
NNc1nccc(Nc2ccccc2C(=O)O)n1	?	-	-	-	-	-
